Experimental findings from the supplement of paper PMC10503962 are described below.

The assay concerns Trichuris muris adult worms. As to the kind of experiment: mean motility score (Paragon pixel variance) of adult worms (arbitrary units); higher = more motile worms, i.e. less anthelmintic effect; extreme values may be limits of the assay. The conditions noted are these: 100 µM; 24 h. The method, boiled down: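 Single adult Trichuris muris worms, collected from infected NOD SCID mice, were placed in 96-well plates with 100 μL RPMI-1640 plus antibiotics and drug at 100 μM (1% v/v DMSO), then kept at 37°C and 5% CO2 for 24 h. Plates were filmed on an automated phenotyping platform (200 frames, 100 ms apart). Motility score came from Paragon pixel-variance analysis, averaged across replicate wells. Each drug had three worms in three wells, run on three separate occasions, with vehicle and positive controls.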
For `NC(CO)(CO)CO` [tromethamine], the mean motility score was determined as 2770.

For the compound `CCN(CC)C(C)CN1c2ccccc2Sc2ccccc21.Cl` (stereo not drawn) [ethopropazine hydrochloride], the mean motility score was determined as 114.

Take `CSCC[C@H](N)C(=O)O` [methionine]: the mean motility score is 3180.

`Cc1[nH]c(/C=C2\C(=O)Nc3ccccc32)c(C)c1CCC(=O)O` [orantinib]: the mean motility score came out at 3560.

Regarding `N[C@@H](Cc1cc(I)c(Oc2ccc(O)c(I)c2)c(I)c1)C(=O)O` [liothyronine], the mean motility score stood at 1020.

Turning to `C=C(CC)C(=O)c1ccc(OCC(=O)O)c(Cl)c1Cl` [ethacrynic acid], the mean motility score is 215.

`COc1ccc(C(Cl)=C(c2ccc(OC)cc2)c2ccc(OC)cc2)cc1` [chlorotrianisene] had a mean motility score of 2530.

As to `N[C@@H]1CONC1=O` [cycloserine], the mean motility score stood at 3930.

`C#C[C@]1(O)CC[C@H]2[C@@H]3CCc4cc(O)ccc4[C@H]3CC[C@@]21C` [ethinyl estradiol]: the mean motility score stood at 3320.

Compound `CCCN[C@H]1CCc2nc(N)sc2C1.Cl.Cl` [pramipexole dihydrochloride] returned a mean motility score of 3620.

In turn, `CN1CCN(CCCN2c3ccccc3Sc3ccc(C(F)(F)F)cc32)CC1.Cl.Cl` [trifluoperazine dihydrochloride] gave a mean motility score of 0.

`c1ccc(CC2=NCCN2)cc1` [tolazoline] had a mean motility score of 1230.

`N=C(N)NCCN1CCCCCCC1.N=C(N)NCCN1CCCCCCC1.O=S(=O)(O)O` [guanethidine sulfate] returned a mean motility score of 2380.

The compound `O=C(O)/C=C/C(=O)O.OCCOCCN1CCN(C2=Nc3ccccc3Sc3ccccc32)CC1.OCCOCCN1CCN(C2=Nc3ccccc3Sc3ccccc32)CC1` [quetiapine fumarate] returned a mean motility score of 3120.

In the case of `CC(=O)OC(C)C[N+](C)(C)C.[Cl-]` (stereo not drawn) [methacholine chloride], the mean motility score came to 2220.

`Cl.Cl.NCCc1c[nH]cn1` [histamine dihydrochloride]: the mean motility score worked out at 2750.

On to `COc1nc(C)nc(Cl)c1NC1=NCCN1` [moxonidine], for which the mean motility score is 3500.

The compound `Nc1nc(N)c2nc(-c3ccccc3)c(N)nc2n1` [triamterene] displayed a mean motility score of 2070.

Regarding `CCCNCC(O)COc1ccccc1C(=O)CCc1ccccc1` (stereo not drawn) [propafenone], the mean motility score is 1050.

Compound `CC1(C)S[C@@H]2[C@H](NC(=O)COc3ccccc3)C(=O)N2[C@H]1C(=O)O` [penicillin V] gave a mean motility score of 1470.

As for `CC/C=C\C/C=C\C/C=C\C/C=C\C/C=C\C/C=C\CCC(=O)O` [doconexent], the mean motility score was 4100.

For `C#C[C@]1(O)CC[C@H]2[C@@H]3CCC4=CC(=O)CC[C@@H]4[C@H]3CC[C@@]21CC` [levonorgestrel], the mean motility score is 3390.

In turn, `C[C@@H](Oc1cc(-c2cnn(C3CCNCC3)c2)cnc1N)c1c(Cl)ccc(F)c1Cl` [crizotinib] displayed a mean motility score of 284.

The compound `N[C@@H](Cc1c[nH]c2ccc(O)cc12)C(=O)O` [oxitriptan] had a mean motility score of 3310.

`Nc1cc(-c2ccncc2)cnc1O` [inamrinone] had a mean motility score of 3880.

With `Cc1onc(-c2ccccc2)c1-c1ccc(S(N)(=O)=O)cc1` [valdecoxib], the mean motility score came out at 3610.

Regarding `CS(=O)(=O)Nc1ccc([N+](=O)[O-])cc1Oc1ccccc1` [nimesulide], the mean motility score was 1.33.

In the case of `N[C@@H](CC(=O)O)C(=O)O` [aspartic acid], the mean motility score is 3610.

`Cc1ccc(S(=O)(=O)NC(=O)NN2CCCCCC2)cc1` [tolazamide] displayed a mean motility score of 4090.

The compound `OC(CCCN1CCCCC1)(c1ccccc1)c1ccccc1` [diphenidol] showed a mean motility score of 1940.

`O=C1c2c(O)ccc(O)c2C(=O)c2c(NCCNCCO)ccc(NCCNCCO)c21` [mitoxantrone] gave a mean motility score of 1350.

For `Cc1cc(C2CCCCC2)n(O)c(=O)c1` [ciclopirox], the mean motility score was found to be 3190.

The compound `Oc1nc2ccccc2n1CCCN1CCC(n2c(O)nc3cc(Cl)ccc32)CC1` [domperidone] gave a mean motility score of 3910.

Compound `COc1cc2nc(N3CCN(C(=O)C4CCCO4)CC3)nc(N)c2cc1OC.Cl` (stereo not drawn) [terazosin hydrochloride] gave a mean motility score of 2970.

With `CC(C)NCC(O)COc1cccc2ccccc12.Cl` (stereo not drawn) [propranolol hydrochloride], the mean motility score was 4260.

With `CCCCOc1ccc(C(=O)CCN2CCCCC2)cc1.Cl` [dyclonine hydrochloride], the mean motility score was 3270.

Regarding `C[C@@H]1[C@H](O)[C@@H](C)/C=C/C=C/C=C/C=C/C=C/C=C/C=C/[C@H](O[C@@H]2O[C@H](C)[C@@H](O)[C@H](N)[C@@H]2O)C[C@@H]2O[C@](O)(C[C@@H](O)C[C@@H](O)[C@H](O)CC[C@@H](O)C[C@@H](O)CC(=O)O[C@H]1C)C[C@H](O)[C@H]2C(=O)O` [amphotericin B], the mean motility score is 656.

In turn, `CN1Cc2c(N)cccc2C(c2ccccc2)C1` (stereo not drawn) [nomifensine] gave a mean motility score of 2230.
